Results from PubChem BioAssay (EPA / NIEHS).
Some compounds were tested as several samples or in several runs, with calls that do not always agree. Calls of active or inactive are those of the source. The calls were made as follows: active = hit-call score of the fitted dose curve at least 0.9, where 1 is the maximum; inactive = score below 0.9.

assay: CCTE_Shafer_MEA_acute_burst_percentage_std: CCTE's Neural Acute Assay for Standard Deviation of Burst Percentage, Shafer Lab (AID 2284018);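 also: fitted in the negative direction so actives lower burst percentage SD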
Protocol: CCTE_Shafer_MEA_acute assay is conducted using Axion Biosystems 48 well microelectrode array (MEA) plates and Maestro recording system. Each well of the MEA plate contains a grid of 16 microelectrodes embedded in the culture surface. Electrically active cells, such as neurons, can be cultured over the electrodes, and electrical activity in these cells can be recorded extracellularly. The spontaneous firing of neurons is captured from each electrode on a microsecond timescale providing both temporally and spatially precise data. […] The CCTE_Shafer_MEA_acute assay uses primary cultures of rat cortical neurons. As these cultures mature over time, neural networks develop functional activity and form cohesive networks in which electrical activity can be highly coordinated. Baseline 40-minute recordings are made on days post-plating 13 or 15, followed by a secondary 40-minute recording after chemical exposure.CCTE_Shafer_MEA_acute_burst_percentage_std is a component of the CCTE_Shafer_MEA_acute assay. It measures the percentage of spikes (action potential firing) in a single-electrode burst (temporally-clustered groups of spikes) as the number of spikes in bursts divided by the total number of spikes during a recording in a microelectrode array (MEA) using Axion Biosystems Maestro 768 channel amplifier with the AxIS adaptive spike detector. The standard deviation of the burst percentages across electrodes is calculated to report a well-level value. The recordings before and after chemical treatment are used to calculate a percent change in the standard deviation of the burst percentage in each well.Data from the assay component CCTE_Shafer_MEA_acute_burst_percentage_std was analyzed into 1 assay endpoint. This assay endpoint, CCTE_Shafer_MEA_acute_burst_percentage_std, was analyzed in the negative analysis fitting direction relative to DMSO as the negative control and baseline of activity. Using a type of functional reporter, gain or loss-of-signal activity can be used to understand electrical activity.
Spontaneous activity in the cortical cultures was recorded using an Axion Biosystems Maestro 768 channel amplifier and Axion Integrated Studios (AxIS) v1.8 (or later) software. The amplifier recorded from all channels simultaneously (gain = 1200 x; sampling rate = 12.5 kHz/channel): raw signals were filtered with a Butterworth band-pass filter (300-5000 Hz), which filters out slower local field potentials leaving only fast potentials, i.e., "spikes", arising from extracellular currents associated with action potentials (Pine 2006; Wheeler and Nam 2011). On-line spike detection of filtered signals was conducted with the AxIS adaptive spike detector, using a threshold of 8x the root mean squared (rms) noise on each channel. Any electrodes with rms noise levels greater than 5 uV were grounded (e.g., no data were recorded). Once grounded, an electrode was grounded for the duration of the experiment. All recordings were conducted at 37 C. Wells were deemed usable if on the day of the exposure >/= 10 electrodes were active (defined as >/= 5 spikes/min). On DIV 13 or 15, a minimum of three wells from one cortical culture preparation were treated with each compound (0.03-40 uM). Prior to recording baseline activity, each mwMEA plate was placed in the Maestro at 37 C and allowed to sit for 20 min while firing rates stabilized. Baseline activity (40 min) was recorded before the addition of each compound. An additional 40 min of spontaneous activity was recorded in the presence of each compound. Changes in network parameters relative to baseline were assessed following compound treatment.

Compound | outcome | AC50
CC(C)(CO)CO | inactive | –
N[C@@H](CCC(=O)O)C(=O)O | inactive | –
CC(C)CCCC(C)(C)O | inactive | –
CCCCOCCOCCO | inactive | –
CCn1cc(C(=O)O)c(=O)c2ccc(C)nc21 | inactive | –
c1ccc(OCCOc2ccccc2)cc1 | inactive | –
CCCCN(CCO)CCO | inactive | –
CC/C(=C(\c1ccccc1)c1ccc(OCCN(C)C)cc1)c1ccccc1 | inactive | 15.3 µM (active)
CC(=O)c1ccc(C)cc1 | inactive | –
O=C(c1ccc(OCCN2CCCCC2)cc1)c1c(-c2ccc(O)cc2)sc2cc(O)ccc12 | inactive | –
CCCO[Si](OCCC)(OCCC)OCCC | inactive | –
